Records with an inconclusive call do not appear. A call without a number means that no potency is given here. Active and inactive are the calls of the source. Calls come from the whole dose curve; as a rule, active = well fitted inhibition curve with a large enough effect in the signal ratio in the repeat runs, with a control signal flat; inconclusive = weak or mixed curves, or effect the other way; inactive = flat fitted curve, though single readings scatter; the % refers to the signal ratio.

In the test the target is D(2) dopamine receptor (Homo sapiens) (UniProt P14416). Kind of test: Dopamine D2 receptor (DRD2) small molecule antagonists, cell-based qHTS assay (AID 1963595). The following applies: HEK293-DRD2 cAMP HTRF antagonist mode; series mostly up to 92.4 µM. Summed up: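 HEK293 cells stably expressing DRD2, preincubated with 0.1 mM Ro20-1724 and compounds 10 min, were stimulated with 200 nM NKH477 plus 12 nM quinpirole for 30 min at room temperature; cAMP measured by HTRF (665/620 nm).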
D(2) dopamine receptor (Homo sapiens), sequence (P14416 whole entry, looked up): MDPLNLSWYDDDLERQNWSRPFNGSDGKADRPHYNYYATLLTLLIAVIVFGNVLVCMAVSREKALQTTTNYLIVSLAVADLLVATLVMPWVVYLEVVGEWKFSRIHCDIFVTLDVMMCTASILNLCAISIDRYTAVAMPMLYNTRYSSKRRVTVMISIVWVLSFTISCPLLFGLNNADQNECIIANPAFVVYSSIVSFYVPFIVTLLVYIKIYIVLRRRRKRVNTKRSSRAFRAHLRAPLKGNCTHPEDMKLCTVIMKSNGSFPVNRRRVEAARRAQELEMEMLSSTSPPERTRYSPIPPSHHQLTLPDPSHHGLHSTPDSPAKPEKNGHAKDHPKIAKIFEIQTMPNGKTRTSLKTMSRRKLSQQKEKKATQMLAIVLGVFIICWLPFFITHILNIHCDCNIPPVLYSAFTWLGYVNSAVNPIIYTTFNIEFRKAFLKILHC
On the technique in general: qHTS replaces the single test concentration by a dilution series.
Take `CCCCC(CC)COP(=O)(Oc1ccccc1)Oc1ccccc1` (configuration not stated): the Potency result was “inactive”.

With `C[C@]12CC[C@@H]3c4ccc(OC(=O)N(CCCl)CCCl)cc4CC[C@H]3[C@@H]1CC[C@@H]2O`, the Potency entry was “inactive”.

For the compound `CC(C)(N)Cc1ccc(Cl)cc1`, the Potency result is “inactive”. For the compound `N#Cc1c[nH]cc1-c1cccc2c1OC(F)(F)O2`, the Potency entry was “inactive”. As for `C=CC(=O)OCC`, the Potency result was “inactive”. As to `CNC(=O)O/N=C(\C)C(C)S(C)(=O)=O` (configuration not stated), the Potency entry is “inactive”. The same measure for `Cc1ccc2cc3c(ccc4ccccc43)c3c2c1CC3`: “inactive”.

The values are drawn from PubChem BioAssay (Tox21).
